# aSyn UTR act = Activators via SNCA 5'UTR binding, MLPCN. alpha-synuclein 5'UTR reporter, activators screen. activity score, % (tested at 7.5 µM), hits read low. 7.1% of 300,000 active. AID 1814; in the data active means activity score below about -60%
# Numbers without * were called inactive. A selection follows.
SMILES,aSyn UTR act
CC1CN(C(=O)/C=C/c2ccc([N+](=O)[O-])s2)CC(C)O1 (configuration not stated),-82*
CCc1ccc(-c2cn3c(n2)SCC3)cc1,-99*
COc1ccc(C2c3ccc4ccccc4c3Oc3ncn(CCN4CCOCC4)c(=N)c32)cc1OC (configuration not stated),105
CC(=O)c1cccc(NC(=S)NC(=O)c2ccc(Cl)cc2)c1,-131*
COc1ccccc1-c1nc(-c2ccc(Br)cc2)no1,-305*
CCc1ccc(NC(=S)Nc2ccc3cn[nH]c3c2)cc1,-196*
COc1cc(NC(=O)/C=C/c2ccccc2[N+](=O)[O-])cc(OC)c1,-114*
CC(C)n1cc(NC(=O)c2cc(-c3ccccc3)on2)cn1,-218*
O=C(N=C1c2ccccc2CN1c1ccc(F)c(F)c1)c1cccnc1,-84*
Cc1nnc(CN(C)C(=O)c2cc(COc3ccc(F)cc3Cl)on2)o1,-100*
CCN(Cc1ccccc1)S(=O)(=O)c1ccc(C(=O)Nc2nnc(-c3ccccc3OC)o2)cc1,67
CC(C)c1ccc(/C=C/C(=O)N2CCOCC2)cc1,-156*
COc1ccc(C(=O)Nc2nc3ccccc3s2)cc1OC,-212*
O=C(NNC(=S)Nc1cccc(Cl)c1)c1ccccc1OC(F)F,-83*
CCC1=[N+](CC(=O)c2ccc(C)cc2)CCn2c(C)ccc21,-194*
O=c1c2cc(N3CCOCC3)ccc2[nH]c(=S)n1Cc1ccc(Cl)cc1,-121*
Cc1nn(C)c(Sc2ccccc2N)c1[N+](=O)[O-],-69*
C/C(=N\NC(=O)c1cccc(N/N=C(\C)c2ccco2)c1)c1ccco1,-81*
Cc1c(NC(=S)Nc2ccccc2C(F)(F)F)cccc1[N+](=O)[O-],-65*
CCCc1nc(-c2ccc(-c3ccc(F)cc3)cc2)no1,-145*
O=C(NNC(=S)Nc1ccc(Br)cc1)c1ccccc1,-107*
NC(=O)c1c(NC(=O)c2ccco2)sc2c1CCC2,-277*
O=C(O)c1ccccc1N/N=C/c1cc(Br)cc(Br)c1O,-111*
CC(=O)Nc1cccc(-c2csc(Nc3ccc(Cl)cn3)n2)c1,-174*
Cc1ccc(NC(=S)c2ccccc2)cc1,-152*
SMILES,aSyn UTR act
Cc1cc(Nc2nc3ccccc3nc2Cl)n(-c2ccccc2)n1,-88*
Cc1ccc(CSc2ncnc3c2cnn3-c2ccccc2)cc1,-137*
COc1ccc(-c2c(C#N)c(N)nc(Sc3ccc(Cl)cc3)c2C#N)cc1,57
Nc1c(-c2ccc3c(c2)OCCO3)oc2ccccc2c1=O,-145*
CC1=C/C(=C(/c2cc(C)c(O)c(Br)c2)c2ccccc2S(=O)(=O)O)C=C(Br)C1=O,61
O=C(CSc1nnc(NC2CCCCC2)s1)Nc1ccc2c(c1)C(=O)c1ccccc1C2=O,-121*
CCCCCCCn1ccc(=N)cc1,56
Cn1ccnc1SCC(=O)Nc1ccc2c(c1)OCO2,-107*
COc1ccc2c(c1)C1OCCC1C(c1ccco1)N2 (configuration not stated),-76*
O=C(CCCC(=O)c1ccc(F)cc1)c1ccc(F)cc1,-118*
O=S(=O)(c1ccc(Cl)cc1)N1c2ccccc2Oc2nc3ccccc3nc21,-96*
CC(C)(C)C(=O)N1CCN(c2nc3ccc(Br)cc3s2)CC1,-164*
CC(C)(C)C(=O)Nc1nc(-c2ccccc2)ns1,-146*
c1ccc(N2CCN(c3ccccc3)C2c2cccs2)cc1,-108*
COc1ccc(CNC(=O)CSCc2ccccc2Cl)cc1,-62*
S=c1[nH]c(-c2ccccc2)cn1-c1ccccc1,-75*
Cc1cccc(NC(=O)c2ccc3nccnc3c2)n1,-76*
Fc1ccc(N/N=C/C=C/c2ccccc2)c(F)c1,-159*
COc1ccc(N=Cc2cccc(C)c2O)cc1Cl,-138*
CC(C)(C)C1=CC=C(C(C)(C)C)C(=O)C1=O,-73*
CN(c1cccc(NC(=O)COc2ccc(Cl)cc2Cl)c1)S(C)(=O)=O,-131*
Cc1ccc(CSc2nnc(SCC(=O)N/N=C/c3ccccc3OCC(=O)O)s2)cc1,62
O=C(Nc1ccc(N2CCOCC2)c(Cl)c1)c1cc2ccccc2o1,-204*
Cc1ccc(NC(=S)NNC(=O)Nc2ccccc2)cc1,-132*
O=C(Cn1ccsc1=NC(=O)C(F)(F)F)c1ccccc1,-123*
SMILES,aSyn UTR act
O=[N+]([O-])c1nn(-c2ccc3c(c2)OCCO3)n(O)c1=NCc1ccc(F)cc1,-124*
C/C(=N\Nc1nc2ccccc2[nH]1)c1ccc(Cl)s1,-104*
O=C(O)c1ccc(-c2nc(-c3ccc(Cl)c(Cl)c3)cs2)cc1,-100*
Clc1cccc(Cl)c1Cn1ccc(C2CC2)n1,-100*
CCSc1nnc(NC(=O)c2cc(C)oc2C)s1,-161*
CCCC(=O)NC(c1ccc(C(C)C)cc1)c1ccc2cccnc2c1O (configuration not stated),83
COc1ccc2c(c1)CC/C(=C/c1ccccn1)C2=O,-81*
CCOC(=O)CN1C(=O)S/C(=C/c2cc(C)n(C)c2C)C1=O,-177*
COc1ccc(C(=O)NCCc2ccccc2)cc1OC,-97*
Cc1cccc(Nc2nn3c(=O)c4ccccc4nc3s2)c1,-160*
CCOC(=O)c1c(C)[nH]c(N=Nc2cccc(C)c2)c1C,-211*
CC(SCc1ccccc1)C(=O)Nc1ccc2c(c1)OCO2 (configuration not stated),-66*
CN(C)c1ccc(/C=C/C(=O)c2ccccc2O)cc1,-197*
Cn1nnnc1SCc1csc(Nc2ccccc2)n1,-109*
O=C(/C=C\c1ccc(-c2ccccc2)o1)c1ccccc1,-62*
CCOC(=O)c1c(C)[nH]c(N=Nc2ccccc2Cl)c1C,-119*
CCOC(=O)COn1c(-c2cccc(Cl)c2)nc2ccc([N+](=O)[O-])cc21,-192*
CN(C)c1ccc(C(=O)c2ccccc2C(=O)O)cc1[N+](=O)[O-],-77*
O=C(N/N=C/c1cccnc1)c1cc(Br)ccc1O,-125*
C/C(=N\Nc1nc2c(s1)CCCC2)c1ccccc1,-178*
O=C(CSc1ccccn1)Nc1ccc2c(c1)oc1ccccc12,-122*
Cc1nc(N2CCN(C(=O)c3ccco3)CC2)c2oc3ccccc3c2n1,-89*
CCC(=O)C1CCCN(C(=O)c2ccc3nc(-c4cccc(OC)c4)oc3c2)C1 (configuration not stated),-85*
CSc1nc2ccc(NC(=O)NC(=O)c3c(F)cccc3F)cc2s1,-125*
Cc1ccc(-c2nnc(N(C)C(=O)c3ccncc3)s2)cn1,-77*
SMILES,aSyn UTR act
Cc1ccc(N2CCN(C(=O)c3ccccc3NC(=O)c3ccccc3C(=O)O)CC2)cc1,-100*
COc1cccc(NC(=O)C2COc3ccccc3O2)c1 (configuration not stated),-201*
O=C1/C(=C/c2ccc(N3CCOCC3)o2)SC(=Nc2ccccc2)N1CCc1c[nH]c2ccccc12,-121*
CCOc1ccc(NC(=O)Nc2nnc(CC)s2)cc1,-105*
O=C(Nc1ccc(F)cc1Cl)c1ccc2c(=O)n3c(nc2c1)CCC3,-109*
Fc1ccc(N/N=C/c2cccnc2)c(F)c1,-114*
O=C(Nc1cnc2ccccc2c1)c1ccncc1,-110*
Cc1ccc(-c2cc(N)n[nH]2)cc1,-73*
CC(C)c1ccc(NC(=O)COc2ccc(F)cc2C(=O)c2cnn(-c3ccccc3)c2)cc1,-115*
Clc1cc(Cl)c2nc(N3CCOCC3)sc2c1,-156*
O=C(/C=C/c1ccc([N+](=O)[O-])cc1)Nc1cccnc1,-150*
O=C(Nc1cccc2nsnc12)c1ccc2c(c1)OCCO2,-213*
CC(C)n1c(SCC(=O)N2c3ccccc3Sc3ccccc32)nc2c1c(=O)n(C)c(=O)n2C,58

# Assay outcomes: PubChem BioAssay, Broad Institute
